Drawing on the supplement of paper PMC6555819, this text covers PBM binding z-score for 40 sequences.

The first experiment deals with THRa:RXRa (NR concentration 90 nM, RXRa partner concentration 90 nM). Briefly: PBM binding z-score (relative to random genomic background probes); higher = stronger binding; sequences stand for … in GC…GCGATTGACAGCGTAGAATGAAGG
In a few lines: (§1)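 Random background probes are the reference for binding z-scores. These scores derive from regression-normalized fluorescence on custom Agilent 4×180K protein-binding microarrays incubated 1 h with ligand-free nuclear receptor dimers. Binding was detected with antibodies against each partner (one per run).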
With CAAACTAGGTCGAAGGTCAAAGTCGAGCCAACCA, the PBM binding z-score is 3.5.

GCGACTGGGGCATCAGCAGGTTACTATAACTTAA displayed a PBM binding z-score of 0.816.

As to CGAACGAGGCCATGAGTTGATAGCAAATGCCGAT, the PBM binding z-score worked out at 0.837.

In turn, ATCGAAATGTCGACGAGGTGAGTATACACCGTTT returned a PBM binding z-score of 1.43.

CCTACTGCGCCAAAAAGGTCATTGATGCCGATAA came in with a PBM binding z-score of 3.04.

TAGCCTAGGTCATGCGAGCCAGTATAGTGTCGGC gave a PBM binding z-score of 2.98.

Consider CCTATTTGGTCAAGGTCACACACGCTATAGGTAC, for which the PBM binding z-score was 4.2.

The sequence GGAAAGAGGGCAAGTTGATAGCAGAGTTTGATGG registered a PBM binding z-score of 1.02.

Sequence ATACGTAGGTTAGCTGGGGTCATTCAGACTAGGC displayed a PBM binding z-score of 4.9.

Sequence GGAACGAGGGCAAGTTTATAGCAGAGTTTGATGG yielded a PBM binding z-score of 1.07.

TAGCCTAGGTCAGATCGGGCCAGTTTACGCTATA: the PBM binding z-score is 3.76.

CCTTACGGCTCACGAGGTTATAGCACGACGAGCG returned a PBM binding z-score of 1.39.

GCTTTTAGATCAAGGTTAAGAAAGACTAAGCTAA returned a PBM binding z-score of 1.37.

Take CGTCCAAGGTTAAAGGTCAGTGAAGAGATGACGG: the PBM binding z-score turned out to be 3.84.

Consider AGAATGAGGTTGTACGTAGATCAGGGAAGAAAGT, for which the PBM binding z-score turned out to be 0.638.

In turn, CCTAGCAGTCCAATCTGGGTCACTCAAGGCTTGA showed a PBM binding z-score of 2.86.

On to AGAACGAGGGCACGCTGAGTCGATAGCAGAGTAG, for which the PBM binding z-score came to 1.72.

As to AGAATGAGGTTATACGTATATCAGGGAAGAAAGT, the PBM binding z-score was 2.5.

TCTAGTTGGTCAATGGTCACACACTCGAAATGCG came in with a PBM binding z-score of 0.262.

For the sequence GGAACGAGGGCAAAGTAGATAGCATCTGTCGACG, the PBM binding z-score was 0.805.

In turn, AATACAGGGTCACTAGGACAGAGTAGGTACGAAT returned a PBM binding z-score of 3.64.

GTATCAAGGTGAATAGGTCGTTGATGAGTAGGCG: the PBM binding z-score was 2.29.

As to AGAATGTGGTTATACGTAGATCAGGGAAGAAAGT, the PBM binding z-score stood at 0.207.

Consider GCTCGGAGGACAAGGTCAGAGCTTTGTCCGTAGA, for which the PBM binding z-score worked out at 2.87.

Regarding CGTCAAAGTTCAACTAAGGTAGCGTAAAGCACGC, the PBM binding z-score turned out to be 5.06.

With CCTTACGGGTCAAGCTTATAGCACGGGTGGTACG, the PBM binding z-score was determined as 2.23.

For the sequence TTACCAAGGTGAGCTGAGGTCGTTGACCCAACTC, the PBM binding z-score worked out at 4.79.

The sequence ATCTCGAGGTAAAGATAGTTCAGTGAATGCAAAT displayed a PBM binding z-score of 1.5.

The sequence GCGACTGGGGCAAAGCAGGTTACCATAAGGTTGG gave a PBM binding z-score of 2.84.

In turn, CCCTACGGGTCAAGGTTATAGCACGGGTGGTACG showed a PBM binding z-score of 3.07.

As for TCATTTAGGTAATACAGGTGAAAGTCGGCATCTA, the PBM binding z-score was found to be 1.58.

The sequence CCTCGGAGGAGAACAGGAGGTCAGAGCTGCCAGA showed a PBM binding z-score of 2.21.

With CCTGCTAGGTCATCGTCAGCTAATCTACAGTATG, the PBM binding z-score is 2.92.

As for CGTCCATGGTCAATGCTAGGTCAGTGAAAGCATT, the PBM binding z-score turned out to be 1.9.

Take AGAACGAGGGCCCGCTGAGTTGATAGCAGAGTAG: the PBM binding z-score is -1.6.

Consider CCGCGGAGGACAGAAGGTCAGAGCTGTCCGCTTT, for which the PBM binding z-score came to 2.17.

In turn, TCTTGTAGATCAAGCAGGTTATGAAAGCCTGAGT showed a PBM binding z-score of 0.302.

Take ACTAGCAAGCCAAGGGTCACTCAAGATTAGTCCG: the PBM binding z-score is 2.51.

Turning to CTACCAAGGTGAACAAGGTCGCTGATTACTATTC, the PBM binding z-score was 3.28.

Sequence TCGAGTAGGTTACCAATGGGGTATTCAGCTTTCT registered a PBM binding z-score of 0.253.

Another experiment concerns THRa homodimer (NR concentration 90 nM). Described as above. In a few lines: as §1
With CAAACTAGGTCGAAGGTCAAAGTCGAGCCAACCA, the PBM binding z-score stood at 0.693.

Regarding GCGACTGGGGCATCAGCAGGTTACTATAACTTAA, the PBM binding z-score worked out at 0.104.

In turn, CGAACGAGGCCATGAGTTGATAGCAAATGCCGAT had a PBM binding z-score of -0.151.

As to ATCGAAATGTCGACGAGGTGAGTATACACCGTTT, the PBM binding z-score was determined as 0.345.

CCTACTGCGCCAAAAAGGTCATTGATGCCGATAA showed a PBM binding z-score of 1.34.

With TAGCCTAGGTCATGCGAGCCAGTATAGTGTCGGC, the PBM binding z-score amounted to 1.03.

As to CCTATTTGGTCAAGGTCACACACGCTATAGGTAC, the PBM binding z-score was 4.49.

GGAAAGAGGGCAAGTTGATAGCAGAGTTTGATGG came in with a PBM binding z-score of 0.275.

On to ATACGTAGGTTAGCTGGGGTCATTCAGACTAGGC, for which the PBM binding z-score stood at 2.74.

GGAACGAGGGCAAGTTTATAGCAGAGTTTGATGG came in with a PBM binding z-score of 0.0695.

TAGCCTAGGTCAGATCGGGCCAGTTTACGCTATA displayed a PBM binding z-score of 0.0282.

In turn, CCTTACGGCTCACGAGGTTATAGCACGACGAGCG yielded a PBM binding z-score of 0.522.

As to GCTTTTAGATCAAGGTTAAGAAAGACTAAGCTAA, the PBM binding z-score is 0.0946.

Sequence CGTCCAAGGTTAAAGGTCAGTGAAGAGATGACGG registered a PBM binding z-score of 0.929.

AGAATGAGGTTGTACGTAGATCAGGGAAGAAAGT displayed a PBM binding z-score of 0.288.

With CCTAGCAGTCCAATCTGGGTCACTCAAGGCTTGA, the PBM binding z-score came out at 0.629.

AGAACGAGGGCACGCTGAGTCGATAGCAGAGTAG yielded a PBM binding z-score of -0.22.

AGAATGAGGTTATACGTATATCAGGGAAGAAAGT gave a PBM binding z-score of 0.645.

Sequence TCTAGTTGGTCAATGGTCACACACTCGAAATGCG returned a PBM binding z-score of 0.437.

GGAACGAGGGCAAAGTAGATAGCATCTGTCGACG: the PBM binding z-score is -0.36.

Sequence AATACAGGGTCACTAGGACAGAGTAGGTACGAAT yielded a PBM binding z-score of 1.72.

Sequence GTATCAAGGTGAATAGGTCGTTGATGAGTAGGCG displayed a PBM binding z-score of 0.898.

For the sequence AGAATGTGGTTATACGTAGATCAGGGAAGAAAGT, the PBM binding z-score is 0.0442.

In the case of GCTCGGAGGACAAGGTCAGAGCTTTGTCCGTAGA, the PBM binding z-score worked out at 1.13.

CGTCAAAGTTCAACTAAGGTAGCGTAAAGCACGC: the PBM binding z-score was determined as 0.699.

CCTTACGGGTCAAGCTTATAGCACGGGTGGTACG yielded a PBM binding z-score of -0.294.

As to TTACCAAGGTGAGCTGAGGTCGTTGACCCAACTC, the PBM binding z-score stood at 2.16.

The sequence ATCTCGAGGTAAAGATAGTTCAGTGAATGCAAAT came in with a PBM binding z-score of -0.16.

Take GCGACTGGGGCAAAGCAGGTTACCATAAGGTTGG: the PBM binding z-score was found to be 0.0306.

CCCTACGGGTCAAGGTTATAGCACGGGTGGTACG: the PBM binding z-score turned out to be 0.962.

As to TCATTTAGGTAATACAGGTGAAAGTCGGCATCTA, the PBM binding z-score was determined as 1.

As to CCTCGGAGGAGAACAGGAGGTCAGAGCTGCCAGA, the PBM binding z-score came to 0.793.

In turn, CCTGCTAGGTCATCGTCAGCTAATCTACAGTATG returned a PBM binding z-score of 1.19.

CGTCCATGGTCAATGCTAGGTCAGTGAAAGCATT: the PBM binding z-score turned out to be 0.665.

AGAACGAGGGCCCGCTGAGTTGATAGCAGAGTAG gave a PBM binding z-score of -0.89.

Turning to CCGCGGAGGACAGAAGGTCAGAGCTGTCCGCTTT, the PBM binding z-score is -0.127.

Turning to TCTTGTAGATCAAGCAGGTTATGAAAGCCTGAGT, the PBM binding z-score was -0.815.

Take ACTAGCAAGCCAAGGGTCACTCAAGATTAGTCCG: the PBM binding z-score was found to be 0.0458.

As for CTACCAAGGTGAACAAGGTCGCTGATTACTATTC, the PBM binding z-score amounted to 1.81.

TCGAGTAGGTTACCAATGGGGTATTCAGCTTTCT showed a PBM binding z-score of -0.473.
